Data on 16 compounds can be found in PubChem BioAssay (NCATS).

The nature of assay [1]: Stat Signaling Pathway (AID 446; active means well fitted curve in either direction with a large enough effect, not every such curve was filed as active;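 further: ME-180 cervical cancer cells given 40 pM IL-6 alongside compound; SIE-controlled beta-lactamase reporter measured as 460/530 nm FRET emission ratio; on the % scale 0 is the no-effect control and ±100 the full control effect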). The note with it: ME-180 (cervical carcinoma) SIE beta-lactamase reporter, IL-6 stimulated, 5 h; at 17.2 µM (top of the series) unless noted. In a few lines:
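Emission at 460 and 530 nm (excitation 405 nm) reports SIE-controlled beta-lactamase in ME-180 cells. Cells received compound with 40 pM IL-6 for 5 hrs at 37 C; data scaled between 300 pM IL-6 and 125 nM JAK-inhibitor controls.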

Assay [2] addresses Glucocorticoid receptor (Homo sapiens) (UniProt P04150). The experiment in a line: GR-GFP Redistribution (AID 450). Further: potency means the concentration at half of the fitted maximal effect.

A number with no mark means an inactive call. Results filed as inconclusive are left out. The source made the active and inactive calls.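 How the source made its calls, unless noted: active means compounds whose dose series gives a full or clear partial fitted curve of increased nuclear translocation; inconclusive means weak partial curve or effect only at the top dose; inactive means no dose-dependent translocation response.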

Chain of Glucocorticoid receptor (Homo sapiens) (P04150 whole entry, looked up): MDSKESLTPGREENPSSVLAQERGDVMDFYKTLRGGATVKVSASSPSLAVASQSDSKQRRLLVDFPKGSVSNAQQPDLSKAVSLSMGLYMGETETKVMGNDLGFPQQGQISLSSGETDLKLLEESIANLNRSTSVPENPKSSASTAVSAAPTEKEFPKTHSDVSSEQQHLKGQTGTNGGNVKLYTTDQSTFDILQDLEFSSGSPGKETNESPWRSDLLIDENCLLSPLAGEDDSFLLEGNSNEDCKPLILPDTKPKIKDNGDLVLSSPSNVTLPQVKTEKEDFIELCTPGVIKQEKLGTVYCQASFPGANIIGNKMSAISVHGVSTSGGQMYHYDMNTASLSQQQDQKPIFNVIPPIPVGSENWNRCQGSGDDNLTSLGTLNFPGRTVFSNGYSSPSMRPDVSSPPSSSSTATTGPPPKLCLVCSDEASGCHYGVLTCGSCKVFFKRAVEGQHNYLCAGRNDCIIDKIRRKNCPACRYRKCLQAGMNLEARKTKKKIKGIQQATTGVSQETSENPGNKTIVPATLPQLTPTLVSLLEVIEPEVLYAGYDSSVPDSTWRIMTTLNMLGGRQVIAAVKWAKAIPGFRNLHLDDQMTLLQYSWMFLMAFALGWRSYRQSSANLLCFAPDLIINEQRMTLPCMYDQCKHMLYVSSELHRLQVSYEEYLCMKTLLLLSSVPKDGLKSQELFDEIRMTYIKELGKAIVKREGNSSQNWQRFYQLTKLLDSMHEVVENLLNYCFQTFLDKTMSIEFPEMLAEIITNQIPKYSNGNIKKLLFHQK

As for `CCCOC(=O)CSC1=C(C#N)C(c2ccccc2OCC)C(C#N)C(=O)N1` (configuration not stated), the activity, negative = inhibition in assay [1] was -11.2%. The Potency in assay [2] was greater than 20.6 µM.
For the compound `COc1cccc(-c2nc(N3CCN(Cc4ccccc4)CC3)c3ccccc3n2)c1O`, in assay [1], the activity, negative = inhibition is 9.62%. For the same compound, the Potency in assay [2] is greater than 20.6 µM.
For the compound `Cc1ccc2nc(C(F)(F)F)c(C#N)c(N)c2c1`, the activity, negative = inhibition in assay [1] is -100% (active). For the same compound, the Potency in assay [2] is greater than 20.6 µM.
As to `Cc1cccc(C)c1OCC(=O)Nc1cccc(-c2nnc(-c3ccccc3)o2)c1`, the activity, negative = inhibition in assay [1] was -9.86%. Besides, the Potency in assay [2] was greater than 20.6 µM.
On the same counts, the results for `Cc1cc(/C=c2/sc3nc4ccccc4n3c2=O)c(C)n1-c1ccccn1` are -5.6% and greater than 20.6 µM.
On the same counts, the results for `CCOc1ccc(C2=Nn3c(nnc3-c3ccccc3OC)SC2)cc1` are -10.6% and greater than 20.6 µM.
The corresponding values for `CC(C)CNC(=O)c1c(N)n(/N=C/c2ccccn2)c2nc3ccccc3nc12` are 9.58% and greater than 20.6 µM.
Regarding `COCc1[nH]nc2c1C(c1sccc1C)C(C#N)=C(N)O2` (configuration not stated), the activity, negative = inhibition in assay [1] was -24.3%. Further, in assay [2], the Potency is greater than 20.6 µM.
On to `COc1ccccc1N1C(=O)C2ON(c3ccccc3)C(c3ccc(N(C)C)cc3)C2C1=O` (configuration not stated), for which the activity, negative = inhibition in assay [1] was -10.2%. The Potency in assay [2] is greater than 20.6 µM.
The corresponding values for `CCc1[nH]nc2c1C(c1ccc(Br)s1)C(C#N)=C(N)O2` (configuration not stated) are -17.3% and greater than 20.6 µM.
On the same counts, the results for `CCN1CCc2c(C#N)c(N3CCCCC3)nc(NCc3ccccc3)c2C1` are 5.55% and greater than 20.6 µM.
On the same counts, the results for `CCOC(=O)CC(=O)CSc1nc(N)c(C#N)c(-c2ccc(Cl)cc2)c1C#N` are -16.4% and greater than 20.6 µM.
On to `COc1cccc(-c2nc(NC(C)(C)C)c3ccccc3n2)c1O`, for which the activity, negative = inhibition in assay [1] was -74.9% (active). The Potency in assay [2] is greater than 20.6 µM.
On the same counts, the results for `COc1ccc(CCn2c(C)cc3c(c2=O)C(c2ccc4c(c2)OCO4)C(C#N)=C(N)O3)cc1OC` (configuration not stated) are -21.6% and greater than 20.6 µM.
Turning to `Cc1cc(NCCNC2=CC(=O)CCC2)nc2ccccc12`, in assay [1], the activity, negative = inhibition was 4.57%. Besides, in assay [2], the Potency was greater than 20.6 µM.
On the same counts, the results for `CC(C)Cn1nc(NC(=O)C(C)(C)C)c2cc3ccccc3nc21` are -6.46% and greater than 20.6 µM.
